Reference: PubChem BioAssay (NCI)
The panel holds about 83,000 compounds, 20% with a hit somewhere; the sample as a whole holds those more often.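 A percent growth of 40 corresponds to 60% growth inhibition; 0 means no net growth; -100 means all cells died. Active threshold: below 10.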 Values without a mark were called inactive. Active and inactive are the calls of the source.

How the values were obtained:
Experiment in all cases: NCI-60 one-dose screen, 48 h (100 = growth as untreated, 0 = no growth, -100 = all killed)
Conditions in all cases: 10 µM
SN12C renal = tested on: SN12C renal
UO-31 renal = tested on: UO-31 renal
TK-10 renal = tested on: TK-10 renal
CAKI-1 renal = tested on: CAKI-1 renal
A498 renal = tested on: A498 renal
CCRF-CEM leukemia = tested on: CCRF-CEM leukemia
MOLT-4 leukemia = tested on: MOLT-4 leukemia
SR leukemia = tested on: SR leukemia
RPMI-8226 leukemia = tested on: RPMI-8226 leukemia
OVCAR-8 ovarian = tested on: OVCAR-8 ovarian
OVCAR-4 ovarian = tested on: OVCAR-4 ovarian
SK-OV-3 ovarian = tested on: SK-OV-3 ovarian
IGROV1 ovarian = tested on: IGROV1 ovarian
OVCAR-3 ovarian = tested on: OVCAR-3 ovarian
HS 578T breast = tested on: HS 578T breast
NCI/ADR-RES ovarian = tested on: NCI/ADR-RES ovarian
T-47D breast = tested on: T-47D breast
ACHN renal = tested on: ACHN renal
OVCAR-5 ovarian = tested on: OVCAR-5 ovarian

SMILES | growth (SN12C renal) | growth (UO-31 renal) | growth (TK-10 renal) | growth (CAKI-1 renal) | growth (A498 renal) | growth (CCRF-CEM leukemia) | growth (MOLT-4 leukemia) | growth (SR leukemia) | growth (RPMI-8226 leukemia) | growth (OVCAR-8 ovarian) | growth (OVCAR-4 ovarian) | growth (SK-OV-3 ovarian) | growth (IGROV1 ovarian) | growth (OVCAR-3 ovarian) | growth (HS 578T breast) | growth (NCI/ADR-RES ovarian) | growth (T-47D breast) | growth (ACHN renal) | growth (OVCAR-5 ovarian)
Cc1c(Cl)cccc1NC(=O)c1sc2nc3c(cc2c1N)C(=O)CCC3 | 30.8% | 33.3% | 74.3% | 23.9% | -19% (active) | 7.08% (active) | 6.7% (active) | 2.96% (active) | 5.08% (active) | 13.5% | 40.4% | 14.4% | 9.61% (active) | -40.1% (active) | 17.1% | 2.57% (active) | 54.5% |  | 
O=C1/C(=C\c2ccc(Cl)cc2)CN(C(=S)Nc2ccccc2)C/C1=C\c1ccc(Cl)cc1 | -52% (active) | -95% (active) | -60.5% (active) | -17.6% (active) |  | -2.03% (active) | 5.1% (active) | -15.1% (active) | -29.8% (active) | -5.17% (active) | -26% (active) | -42.3% (active) | -72.9% (active) | -87.6% (active) | -23.1% (active) | 1.25% (active) | -2.82% (active) | -86.8% (active) | -74.1% (active)
COc1cc2cc3c(nc2cc1OC)CCN3Cc1ccc(NC(=O)Nc2cc(C(F)(F)F)cc(C(F)(F)F)c2)cc1 | 74.3% | 57.7% | 85.6% | 69.4% | 58.4% | 51.7% | 36.9% | 55.2% | 54.2% | 61.7% | 80.5% | 95.2% | 84.3% | 51.6% | 77.4% | 60.5% | 71.5% |  | 92.6%
O=C1NC(=O)N(Cc2ccccc2)CC1Br (configuration not stated) | 56.3% | 77.6% | 86.3% |  | 129% | 13% | 57.7% | 19.7% |  | 61.9% | 77.7% | 87% | 56.9% | 92.9% | 114% | 56.6% | 57% |  | 85.3%
O=C(c1ccc(Cl)cc1Cl)N1CCOCC1 | 105% | 83.4% | 101% |  | 91.2% | 106% | 99.1% |  | 95.9% | 104% | 98.9% | 98.5% | 105% | 109% | 107% | 96.5% | 92.3% | 103% | 96%
COc1cc(C(=O)N2CCN(c3ccccc3OC)CC2)c(N)cc1OCCCN1CCN(c2ccccc2OC)CC1 | 98.6% | 62.4% | 113% |  | 117% | 4.33% (active) | 53.8% | 67.7% | 56.4% | 101% | 77.7% | 75.4% | 77.6% | 77.7% | 99% | 80.1% | 50.9% | 88.8% | 
O=C1/C(=C\c2ccc(F)cc2)CN(C(=O)c2ccc([N+](=O)[O-])cc2)C/C1=C\c1ccc(F)cc1 | 46.9% | 24.3% | 87.3% | 39.4% | 52% | 7.75% (active) | 27.2% | -19.3% (active) | -13.3% (active) | 19.5% | 50.5% | 50.8% | 33.9% | 10.3% | -9.57% (active) | 24.3% | 64.5% |  | 77.1%
S=C1SCC(c2ccccc2)S1 (configuration not stated) | 101% | 104% | 107% | 97.1% | 102% | 101% | 107% | 103% | 102% | 103% | 93.8% | 104% | 114% | 121% | 143% | 112% | 99.6% |  | 106%
O=[N+]([O-])c1ccc(N/N=C/c2cccc3ccccc23)nc1 | 103% | 86.9% | 100% |  | 106% | 14.9% | 57.3% | 79.4% |  | 104% | 90.4% | 105% | 89.8% | 122% | 108% | 107% | 75.4% | 91.8% | 96.7%
O=C(CCCCC(=O)Nc1ccc2c(c1)/C(=C/c1ccc[nH]1)C(=O)N2)NO | 93.1% | 83.6% |  | 97.8% | 50.8% | 32.4% | 60.8% | 45.4% | 96.3% | 69.4% | 56.6% | 73.6% | 95.5% | 36.9% | 72.4% |  | 0.269% (active) | 101% | 100%
CSc1nc(=O)n(Cc2ccc(Cl)cc2)c(=O)[nH]1 | 107% | 112% |  | 112% | 103% | 100% | 105% | 95.5% | 103% | 98.8% | 110% |  | 132% | 114% | 105% | 105% | 90.1% | 103% | 102%
CSc1nc(=O)n(Cc2ccc(F)cc2)c(=O)n1Cc1ccc(C)cc1 | 96.3% | 80.1% |  | 84.9% | 106% | 98.5% | 92.4% |  | 99.2% | 97.6% | 98.4% | 98.7% | 107% | 101% | 109% | 86.6% | 87% | 101% | 102%
COc1cc(-c2cc(/C=C/C(=O)c3ccc(F)c(F)c3)[nH]n2)cc(OC)c1OC | 39.2% | 61.2% |  | 6.42% (active) | 60.9% | 33.3% | 41% | 44.3% | 22.6% | 58.1% | 40.1% | 90% | 73.1% | 49.6% | 61.3% |  | 53.6% | 36.8% | 76%
Cn1c([N+](=O)[O-])cnc1/C=C1\Oc2ccccc2C1=O | -18.2% (active) | -39.3% (active) |  | -23% (active) | -3.16% (active) | 2.77% (active) |  | 9.62% (active) | -7.1% (active) | -26% (active) | 10.5% | -15.9% (active) | -29.5% (active) | -21% (active) | -21.8% (active) | -5.9% (active) | 87.3% | 3.1% (active) | 0.959% (active)
CS(=O)(=O)Nc1ccc(Nc2c3ccccc3nc3cc([N+](=O)[O-])ccc23)cc1 | 20.3% | 16.6% |  | 37.7% | 45.4% | 2.39% (active) | 4.17% (active) |  | 0.427% (active) | 16.6% | 46.8% | 53.3% | 10.5% | -1.65% (active) | 60.3% | 87% | -11% (active) | 12.6% | 67.7%
Cc1[nH]nc2c1C(c1cnn(C)c1)C(C#N)=C(N)O2 (configuration not stated) | 103% | 81.3% |  | 102% | 69.9% | 101% | 98.6% | 89.3% | 99.3% | 99.8% | 101% | 103% | 106% | 106% | 104% | 108% | 96.4% | 104% | 109%
O=C(NN1C(=O)CSC1c1ccc(Cl)cc1)c1cccnc1 (configuration not stated) | 131% | 72.2% |  | 98.2% |  | 99.5% |  |  | 74.8% | 99.7% | 118% | 106% | 112% | 121% |  | 91.4% | 102% | 113% | 86.7%
CS(=O)(=O)Nc1ccc(Nc2c3ccccc3nc3cc(N)ccc23)cc1 | 5.31% (active) | 28.6% |  | 19.9% | 57.1% |  | 5.41% (active) | 8.53% (active) | 21.6% | 24.8% | 43.2% | 32% | 37.5% | 15.3% | 23.7% | 96.5% | -14.5% (active) | 24.9% | 56.6%
